Screening data: PubChem, The Scripps Research Institute Molecular Screening Center
KLF5 inhibitor: suppresses KLF5 promoter-driven expression | DLD-1 KLF5 promoter-luciferase reporter, luminescence | inhibition, % at 5 µM | 290,000 tested, 0.23% active | AID 1700;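 active means inhibition above a per-plate limit of that plate's mean compound inhibition plus 3 SD, cut at about 60% in these data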;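 further: higher means less KLF5 promoter-driven luciferase light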
IEC-6 tox: kills IEC-6 intestinal cells in KLF5 counter-screen. IEC-6 cytotoxicity, luminescence viability. inhibition, % at 5 µM. 290,000 tested, 0.78% active. AID 1825; in the data active means inhibition above about 22%
BaF3 tox: reduces parental Ba/F3 cell viability, JAK2V617F counter-screen | CellTiter-Glo ATP luminescence | inhibition, % at 5.6 µM | 220,000 tested, 1.1% active;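 active means inhibition above a per-campaign cutoff, the mean inhibition of all tested compounds plus 3 SD, cut at about 27% in these data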
Ba/F3 V617F tox: lowers viability of Ba/F3 cells expressing EpoR and JAK2V617F; 220,000 tested, 1.1% active; ATP luminescence; inhibition, % at 5.6 µM;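 active means inhibition above the campaign mean plus 3 SD over all tested compounds, cut at about 24% in these data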;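 further: cytokine-independent growth of Ba/F3 cells driven by EpoR plus mutant JAK2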
FID counter: counter-screen for HCV NS3 helicase inhibitors: DNA intercalator displacement | DNA fluorescent intercalator displacement, fluorescence | inhibition, % at 7.9 µM | 290,000 tested, 0.17% active | AID 1845; in the data active means inhibition above about 37%;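 further: higher means more ethidium bromide displaced from hairpin DNA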
GPR7 antag: blocks human GPR7 receptor signaling. P48145. GPR7-expressing cells, fluorescence antagonist assay. inhibition, % at 4.4 µM. 290,000 tested, 1.1% active. AID 1861; in the data active means inhibition above about 16%, passing the limit was not always enough;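 further: cells stimulated with the agonist NPW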
Target sequence (P48145 whole entry, looked up): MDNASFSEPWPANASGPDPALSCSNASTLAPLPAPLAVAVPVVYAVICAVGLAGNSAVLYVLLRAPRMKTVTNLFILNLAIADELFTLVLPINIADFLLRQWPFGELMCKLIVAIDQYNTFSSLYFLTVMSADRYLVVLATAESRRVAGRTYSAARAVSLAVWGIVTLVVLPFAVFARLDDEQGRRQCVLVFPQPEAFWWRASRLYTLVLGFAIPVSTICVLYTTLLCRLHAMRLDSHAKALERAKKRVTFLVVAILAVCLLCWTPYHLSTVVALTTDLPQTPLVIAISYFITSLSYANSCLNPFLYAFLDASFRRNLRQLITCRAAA
A number is an active result; . = inactive; / = no result given. Shown are actives, neighbours in structure and some others; about 2.6% of the full set was active somewhere.

SMILES	KLF5 inhibitor	IEC-6 tox	BaF3 tox	Ba/F3 V617F tox	FID counter	GPR7 antag
CCCCC(O)(CCN1CCOCC1)c1ccc(Cl)cc1 (configuration not stated)	.	.	.	.	49	.
Cc1cc(C)c(C(=O)NC2CCCc3c2cnn3-c2cccc(C)c2C)o1 (configuration not stated)	.	.	/	/	.	.
C[n+]1c2n(c3ccccc31)N=C(c1ccc(Br)cc1)CS2	.	.	71	66	.	.
C[C@H](NC(=O)c1ccccc1)C(=O)Nc1nc(-c2ccccn2)cs1	.	.	.	.	.	.
COC(=O)c1ccc(C2C(C(=O)c3cc4ccccc4o3)=C(O)C(=O)N2CCCN(C)C)cc1 (configuration not stated)	.	.	.	.	.	.
Cc1c(C(=O)NCC2CCCO2)oc2ccc3c(c12)C(=O)CC(C)(C)O3 (configuration not stated)	.	.	94	.	.	.
Cc1ccccc1C(=O)Nc1c(C(=O)N(CCN(C)C)Cc2ccco2)oc2ccccc12	.	.	/	/	.	.
CCOc1ccc(CCNC(=O)c2ccc3c(c2)NC(=O)C2CCCN32)cc1OCC (configuration not stated)	.	.	/	/	.	.
CCc1nc2c(c(=O)c3ccccc3n2C)c(=O)n1CCc1ccc(OC)cc1	.	26	.	.	.	.
O=C(NNc1ccnc2cc(Cl)ccc12)C1CCCCC1	.	.	35.5	25.2	.	.
O=S1(=O)C=C(Sc2nc3ccccc3s2)c2ccccc21	.	72	105	101	.	.
O=C1N/C(=C/c2ccc(N3CCOCC3)o2)C(=O)N1c1ccccc1	.	.	.	.	.	.
CN(CCCNC(=O)CSc1cc(=O)n(C)c2cc(Cl)ccc12)Cc1ccccc1	.	.	.	.	.	21
Cc1ccccc1Cn1ccc(=NCc2ccccc2)cc1	.	.	79	100	.	.
C[N+]1(CCCOC(=O)C2(c3ccccc3)CCCC2)CCOCC1	.	.	58	.	.	.
O=c1c2c3c(sc2ncn1/N=C/c1cccnc1)CCCC3	.	.	.	.	.	.
CCCN1CCc2c(sc(NC(=O)c3ccc(S(=O)(=O)N(C)c4ccccc4)cc3)c2C(N)=O)C1	.	.	/	/	.	.
CSc1nc2c(c(=O)[nH]1)C(c1ccccc1)C1=C(CC(C)(C)CC1=O)N2 (configuration not stated)	.	.	.	.	.	.
CN1CCN(c2nc3c(c(=O)[nH]c(=O)n3C)n2CCCSc2nnnn2-c2ccccc2)CC1	.	.	.	.	.	.
O=[N+]([O-])/C(=C\Nc1ccccc1Cl)S(=O)(=O)c1ccccc1	.	.	.	.	.	.
CCc1nnc(N/N=C/c2ccccc2F)n1N	.	102	.	.	.	.
Cc1ccc(C(=O)NC2CC3CCC(C2)N3Cc2ccco2)cc1 (configuration not stated)	.	.	.	.	.	.
COCCN(C(=O)CCC(=O)Nc1cc(C)on1)C(C(=O)NC1CCCC1)c1ccc(C)cc1 (configuration not stated)	.	.	/	/	.	.
O=C(NCCNC(=O)c1cc(OCC(F)(F)F)ccc1OCC(F)(F)F)Nc1cccc(C(F)(F)F)c1	.	.	.	.	.	20.8
COc1cccc2sc(Nc3nc(-c4ccncc4)cs3)nc12	.	54	83	85	.	.
SMILES	KLF5 inhibitor	IEC-6 tox	BaF3 tox	Ba/F3 V617F tox	FID counter	GPR7 antag
CSc1ccc(CN(C)Cc2nc3ccccc3c(=O)[nH]2)cc1	.	.	.	.	.	.
N#C/C(=C/c1ccc(N2CCOCC2)o1)c1ccc(Cl)cc1	.	.	56	47	.	.
Cc1ccc(F)c(NC(=O)c2ccc(Cn3cc(Cl)cn3)cc2)c1	.	.	.	.	.	33.7
C=CCn1cccc(/C=C/C(=O)c2ccc(C(C)(C)C)cc2)c1=S	.	.	46	.	.	.
NS(=O)(=O)c1ccc(CNC(=O)Cc2c(F)cccc2Cl)cc1	.	.	60	.	.	.
COCCNc1ncnc2c1cnn2-c1ccc(Cl)cc1	.	.	.	.	.	20
COc1ccc(Cn2nnnc2CN(CCCN2CCOCC2)Cc2cc3cc(OC)ccc3[nH]c2=O)cc1	.	.	.	.	.	.
COC(=O)CSC1=C(C#N)C(c2ccc(F)cc2)CC(=O)N1 (configuration not stated)	.	.	43	.	.	.
CS(=O)(=O)N1CCC(C(=O)Nc2cccc(F)c2)CC1	.	.	/	/	.	.
Cc1cccc(N(C)S(=O)(=O)c2cccc3nsnc23)c1	.	.	.	.	.	.
Cc1cc2ncn(-c3nnnn3-c3ccccc3)c2cc1C	.	.	.	.	.	19
CCOC(=O)Cn1c2c(c(=N)c3c1CCC3)CCCC2	.	.	.	.	.	.
O=C1NC(=O)C(CC(=O)N(Cc2cccs2)C2(C(=O)NC3CCCCC3)CCCCC2)N1 (configuration not stated)	.	.	88	.	.	.
Cn1cc([N+](=O)[O-])c(C(=O)Nc2ccc(C(=O)N3CCCCC3)cc2)n1	.	.	.	.	.	.
Cc1cc2nc(/N=C(\N)NC(=O)C(C)C)nc(C)c2cc1C	.	.	30	.	.	.
COCCN(C(=O)COC(=O)CCC(=O)c1ccc(Cl)cc1)c1c(N)n(Cc2ccccc2)c(=O)[nH]c1=O	.	.	/	/	.	.
CCOC(=O)N1CCN(C(=O)c2ccc(NS(=O)(=O)c3ccc(C)cc3)cc2)CC1	.	.	/	/	.	.
CC(C)Oc1cccc(C(=O)C2CCCN(C(=O)c3cc(C4CC4)[nH]n3)C2)c1 (configuration not stated)	.	.	/	/	.	.
Cc1cccc(N=C2NC(=O)/C(=C/C=C/c3ccco3)S2)c1C	.	.	.	.	.	.
O=C1CC(N2CCC(c3nc4ccccc4[nH]3)CC2)C(=O)N1c1cccc(F)c1 (configuration not stated)	.	.	.	.	.	.
COC(=O)C1=C(CS(=O)(=O)c2ccc(Cl)cc2)NC(=O)NC1c1ccc(O)c(OC)c1 (configuration not stated)	.	.	/	/	.	.
Nc1c(C(=O)c2ccccc2)sc2nsc(SCCN3CCCC3)c12	.	.	.	.	.	.
Cc1c(NC(=O)c2cc3nc(-c4ccc(Br)cc4)cc(C(F)(F)F)n3n2)c(=O)n(-c2ccccc2)n1C	.	.	94	.	.	.
Cc1ccccc1C(=O)NC(CC(C)C)C(=O)Nc1cccc(S(=O)(=O)N(C)C)c1 (configuration not stated)	.	.	42	.	.	.
CC(=O)c1cccc(NC(=O)c2ccc(-c3ccccc3[N+](=O)[O-])o2)c1	.	.	.	.	.	.
Cc1ncc(CN2CCC(C(=O)Nc3ccc(-n4cccn4)cc3)CC2)s1	.	.	/	/	.	.
COc1ccc2c(c1OC)C(=O)N1c3ccccc3SC21 (configuration not stated)	.	.	.	.	.	.
O=S(=O)(c1ccc(Cl)c(Cl)c1)c1snnc1-c1ccccc1	.	.	42	58	.	.
